# In PubChem BioAssay AID651702 (NMMLSC, 2012):
# Hit rate of the full screen: of about 360,000 compounds, about 2,400 (0.67%) were called active.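 How the source made its calls: active means inhibition above about 55% (limit read from the data); inconclusive means no clear call, values can overlap the other calls; inactive means the rest.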 Shown is part of a subset that was picked to be rich in actives.
# Assay: LAMP-1 surface exposure blockers, TALL-104 cells – cell-based, flow cytometry, MLPCN library, primary screen (AID 651702)
# Conditions: TALL-104 LAMP-1 surface exposure, at 10 µM, stronger effect = higher value, cells stimulated with thapsigargin and PMA
row,Structure (SMILES),inhibition
1,CCOC(=O)CCCNC(=O)CN1C(=O)NC(CCc2ccccc2)C1=O (stereo unspecified),-0.3% (inactive)
2,Oc1ccccc1-c1cc(-c2ccc(Cl)cc2)n[nH]1,92.9% (active)
3,CCOC(=O)CSc1nc2c(c(=O)n(Cc3ccccc3Cl)c(=O)n2C)n1C,-0.4% (inactive)
4,CCOc1cc(/C=N/NC(=O)CN2CCCCC2)ccc1O,3.8% (inactive)
5,Cc1ccc(C(C)C)c(OCc2nnc(SCC(=O)Nc3nccs3)n2C)c1,1.2% (inactive)
6,Cc1ccc(S(=O)(=O)NCCSC(C)(C)C)cc1,11% (inactive)
7,COc1ccccc1NS(=O)(=O)c1ccc(C(=O)N2CCN(c3ccccc3O)CC2)cc1,2.1% (inactive)
8,CCOC(=O)C1(C)CCCN(C(=O)c2ccc(F)c(Cl)c2)C1 (stereo unspecified),71.1% (active)
9,COc1ccc(C)cc1NC(=O)C(OC(=O)c1cccc(S(=O)(=O)N(C)c2ccccc2)c1)c1ccccc1 (stereo unspecified),0.3% (inactive)
10,C(=C\c1ccccc1)/CSc1nnc(-c2cccnc2)n1Cc1ccco1,-1% (inactive)
11,CCOc1ccc(C(C)=O)cc1COC(=O)c1cnc(Cl)c(Cl)c1,57.6% (active)
12,NC(=S)NN=C1CCCC(C(F)(F)F)C1 (stereo unspecified),-3% (inactive)
13,Cc1ccc(-c2nnn(CC(=O)N(Cc3ccco3)C(C(=O)NC(C)(C)C)c3ccncc3)n2)o1 (stereo unspecified),3.8% (inactive)
14,CCCCNC(=O)C[C@@H]1C[C@@]2(C(=O)OC)CC(C)(C)CC=C2N(Cc2ccco2)C1=O,-4.4% (inactive)
15,Nc1nc(SCc2ccc([N+](=O)[O-])cc2)c2ncn(C3OC(CO)C(O)C3O)c2n1 (stereo unspecified),-2.7% (inactive)
16,CC(=O)N1C[C@@H](CO)[C@@H](N(C)C(=O)c2ccco2)C[C@H]1c1ccccc1,-2% (inactive)
17,CC(C(=O)NCC1CCCCC1)N(C)Cc1cccc(Cl)c1 (stereo unspecified),0.2% (inactive)
18,CC(C)c1ccccc1OCC(O)CN(CC(O)COc1cccc2ccccc12)C(C)C (stereo unspecified),73.4% (active)
19,Cc1ccc(-c2cnc(NC(=O)CCC(=O)N(C)Cc3ccccc3)n2C)cc1,-1.9% (inactive)
20,Cc1ccc(N(C(=O)CNC(=O)c2ccco2)C(C(=O)NC2CCCC2)c2ccncc2)cc1 (stereo unspecified),-16.9% (inactive)
21,O=C(COC(=O)c1ccccc1SCC(=O)N1CCCC1)Nc1ccccc1OC(F)F,-7.8% (inactive)
22,CNc1nc2c(C)cccn2c(=O)c1C=Nc1ccc(OC)cc1,-1.8% (inactive)

row,Structure (SMILES),inhibition
1,COc1cccc(OC)c1C(=O)N1CCN(Cc2ccccc2F)CC1,0.4% (inactive)
2,COc1ccc(Br)cc1CN(C)CC(=O)Nc1cc([N+](=O)[O-])ccc1OC,0.6% (inactive)
3,O=C(O)C1CCN(c2ccc([N+](=O)[O-])cc2[N+](=O)[O-])CC1,-1.4% (inactive)
4,C=C(C)CNC(=S)Nc1ccc(S(=O)(=O)Nc2cnc3ccccc3n2)cc1,9.1% (inactive)
5,COc1ccc2sc(-c3ccc(N(C)C)cc3)c(-c3ccc4cc[nH]c4c3)c2c1,72% (active)
6,CC(=O)NC(c1ccccc1)c1nc(-c2cccc(C(C)C)c2)cs1 (stereo unspecified),-1.9% (inactive)
7,CN(c1ccccc1)S(=O)(=O)c1ccc(NC(=O)COc2ccccc2)cc1,16.3% (inactive)
8,CC1CCN(c2ccc([N+](=O)[O-])cc2C(N)=O)CC1,60.4% (active)
9,COc1cc(C(=O)Nc2cc(C(F)(F)F)ccc2N2CCOCC2)ccc1O,-2.1% (inactive)
10,Cc1cc2oc(=O)cc(CN(C)Cc3ccc(OC(F)F)cc3)c2cc1Cl,76.8% (active)
11,COCCCn1c(SCC(=O)Nc2oc(C)c3c(C)n[nH]c(=O)c23)nc2sc3c(c2c1=O)CCC3,-0.6% (inactive)
12,COc1ccc(C2CC(c3cccs3)=NN2C(=O)COC(=O)c2cc3ccccc3cc2O)cc1OC (stereo unspecified),-2.9% (inactive)
13,CCOC(=O)C1CCN(C(=O)CN2C(=O)c3cccnc3Oc3ccc(C)cc32)CC1,-4.5% (inactive)
14,COc1cccc(NC(=O)C2c3cc(OC)c(OC)cc3C(=O)N(C)C2c2cccnc2)c1 (stereo unspecified),1.8% (inactive)
15,CC(CC(=O)Nc1cc(C(F)(F)F)ccc1Cl)c1ccccc1 (stereo unspecified),83.7% (active)
16,CCCC(NC(=O)c1ccccc1)c1nc2ccccc2n1Cc1ccc(C(=O)OC)o1 (stereo unspecified),0.5% (inactive)
17,CCOc1ccc(N2C(=O)CN(c3cccc4ccccc34)C2=S)cc1,-2.1% (inactive)
18,CCOC(=O)C1=C(C)N(C[C@@H]2CC[C@@H](Cc3ccc(-c4ccccc4)cc3)O2)C(=O)NC1c1ccc([N+](=O)[O-])cc1 (stereo partly specified),1.6% (inactive)
19,Cc1cccc(NC(=O)C2CC(=O)OC23CCCC3)c1 (stereo unspecified),3.1% (inactive)
20,CCN1/C(=C\c2ccc3ccccc3[n+]2CC)Sc2cc(C)ccc21,63.6% (active)
21,Cc1nc(-c2ccc(Cl)cc2)sc1C1(C)CC(c2ccccc2F)=NO1 (stereo unspecified),5.5% (inactive)
22,COc1ccc(CCNC(=O)C2CC3Cn4c(nc5cc(C)c(C)cc54)C3N2C)cc1 (stereo unspecified),60.3% (active)

row,Structure (SMILES),inhibition
1,COc1ccccc1N1CCN(c2nc(C)cc(=O)[nH]2)CC1,0.2% (inactive)
2,COc1ccc(NS(=O)(=O)c2cc(NC(=O)CC(=O)c3ccc([N+](=O)[O-])cc3)ccc2C)cc1,-16.7% (inactive)
3,CC(C)(C)c1ccc(C(=O)N2CCN(CCNC(=O)C(=O)Nc3ccc(F)cc3)CC2)cc1,-0.5% (inactive)
4,CC1CCc2c(nc3ncnn3c2Nc2ccc(OC(F)(F)F)cc2)C1 (stereo unspecified),-1.5% (inactive)
5,CCN1C(=O)[C@H]2[C@@H](c3ccc(-c4ccc(OC)cc4)cc3)N[C@@](Cc3ccccc3)(C(=O)OC)[C@H]2C1=O,-2.6% (inactive)
6,CCOC(=O)C1=C(CN2CCc3ccccc32)NC(=O)NC1c1ccc(Cl)cc1 (stereo unspecified),-0.5% (inactive)
7,C=CCn1c(SCC(=O)/C(C#N)=C(\C)N)nc2sc(C)c(C)c2c1=O,-1.8% (inactive)
8,CN1CCN(CCCCOc2cccc3ccccc23)CC1,24.7% (inactive)
9,CC1CCC(NS(=O)(=O)c2ccc3c(c2)CC(=O)N3)CC1 (stereo unspecified),-3.8% (inactive)
10,CCn1c(O)c2ccc(C(=O)N=NC(=O)c3cccnc3)cc2c1O,-0.4% (inactive)
11,COc1cc(NC(=O)c2ccccc2)c(OC)cc1NC(=O)Cc1ccccc1,0% (inactive)
12,COc1ccc(C2CC(c3cccs3)=NN2C(=O)CSc2nnc(N)s2)cc1OC (stereo unspecified),-3.2% (inactive)
13,CSCCC(C(=O)NC(C)(C)C)n1c(-c2ccccc2)nc2ccccc21 (stereo unspecified),-0.9% (inactive)
14,CN(C)CCNC(=O)c1ccc(-c2cn3c(-c4ccc(Oc5ccccc5)cc4)cnc3cn2)cc1,57.2% (active)
15,COc1ccc(S(=O)(=O)N(C)C[C@@H]2Oc3ccc(NS(=O)(=O)c4cn(C)cn4)cc3C(=O)N([C@@H](C)CO)C[C@@H]2C)cc1,-0.8% (inactive)
16,CCCC(C(=O)n1nc(C)cc1C)C(NS(=O)(=O)c1ccc(C)cc1)c1ccccc1 (stereo unspecified),66% (active)
17,O=C(COc1ccc(Cl)cc1)N1CCN(c2cccc(C(F)(F)F)c2)CC1,58.7% (active)
18,COc1ccc(CCNC(=O)NS(=O)(=O)c2ccc(C)cc2)cc1OC,-3.4% (inactive)
19,CC1CCN(C(=S)c2cccc([N+](=O)[O-])c2)CC1,0.5% (inactive)
20,CC(=O)C[C@H](O)CC(=O)[C@@H]1OC(=O)[C@@H](C)C/C=C\Cc2ccccc21,-0.2% (inactive)
21,CCCC(=O)Nc1nc2ccc(NC(=O)c3c(F)c(F)c(OC)c(F)c3F)cc2s1,68.7% (active)
22,O=C(O)C(F)(F)C(NCc1ccccc1)c1ccccc1 (stereo unspecified),2.5% (inactive)

row,Structure (SMILES),inhibition
1,CCCCCCCCCCOC(=O)Cn1c(COc2cccc(OC)c2)[n+](C)c2ccccc21,63.4% (active)
2,O=S(=O)(c1ccccc1)N(Cc1cccc(F)c1)c1ccccc1,65.4% (active)
3,CCOC(=O)[C@]12CCCC=C1N(CCC1=CCCCC1)C(=O)[C@H](CC(=O)NCCCCc1ccccc1)C2,11.5% (inactive)
4,CCc1sc(C(=O)N2CCN(CC(=O)Nc3cccc(F)c3)CC2)cc1C,-5.4% (inactive)
5,COc1ccccc1C1=CC(=O)CCC1,47.3% (inactive)
6,Cc1c(/C=N\NC(=O)c2cc3ccccc3o2)c2ccccc2n1C,65.6% (active)
7,CC(C)OC(=O)CC(=O)CC(O)c1cccc([N+](=O)[O-])c1 (stereo unspecified),-10.1% (inactive)
8,Cc1cc(C)cc(NC(=O)c2cccc(NC(=O)C3C4CC5OC(=O)C3C5C4)c2)c1 (stereo unspecified),-3.6% (inactive)
9,COCCc1nn2c(=O)cc(COC(=O)c3cc(OC)c(OC)c(OC)c3)nc2s1,-0.5% (inactive)
10,COc1ccc(CN2CCN(Cc3cn(C)nc3-c3ccccc3)CC2CCO)c(C)c1C (stereo unspecified),4.6% (inactive)
11,Cc1nnc(SCC(=O)N2c3ccccc3C(C)(c3ccc(Cl)cc3)CC2(C)C)s1 (stereo unspecified),-0.3% (inactive)
12,COCCNc1nc(Nc2ccccc2Cl)c2sc(-c3ccccc3)cc2n1,47.2% (inactive)
13,NS(=O)(=O)c1ccc(CCNC(=O)CCCn2c(SCC(=O)N3CCCC3)nc3ccsc3c2=O)cc1,-2.5% (inactive)
14,COCc1c(C(=O)N/N=C/C2CC=CCC2)nnn1-c1nonc1N (stereo unspecified),1.4% (inactive)
15,CC(CCc1ccc(O)cc1)NCc1ccc(Cl)cc1Cl (stereo unspecified),3.5% (inactive)
16,CCOc1ccc(CN2CCN(Cc3c[nH]c4ccccc34)CC2)cc1,35.2% (inactive)
17,CCOc1ccc(N2C(=O)/C(=C/c3ccc(C)o3)N(C)C2=S)cc1,76.4% (active)
18,CCC(=O)Nc1c(C)n[nH]c1C,-0.1% (inactive)
19,CCOC(=O)CN1CC23C=CC(O2)C(C(=O)Nc2ccc(F)cc2)C3C1=O (stereo unspecified),1.3% (inactive)
20,COc1cccc(NC(=O)C2C(c3ccccc3)C2(Cl)Cl)c1 (stereo unspecified),83.9% (active)
21,OC(CN=c1sc2ccccc2n1CC(O)COc1ccccc1)COc1ccccc1 (stereo unspecified),91.1% (active)
22,COc1ccc(CC(N)c2csc(NC(=O)Nc3ccc(C(C)C)cc3)n2)cc1 (stereo unspecified),67.4% (active)

row,Structure (SMILES),inhibition
1,COC(=O)COc1ccc(C2NC(=O)NC(C)=C2C(=O)NCc2ccccc2)cc1OC (stereo unspecified),-3.7% (inactive)
2,COc1ccc(NC(=O)C2=CC(c3ccc(OC)c(OC)c3)=NS(=O)(=O)N2C)cc1,-5.8% (inactive)
3,CCCCCn1nnnc1-c1nc2cc3ccccc3cc2[nH]c1=O,56.3% (active)
4,Cc1ccc(CN(C)Cc2cc(=O)oc3cc(C)c(Cl)cc23)cc1,-0.1% (inactive)
5,COc1ccc2[nH]c(=O)c(C3c4cc(OC)c(OC)cc4CCN3C(=O)c3ccco3)cc2c1 (stereo unspecified),-2.2% (inactive)
6,COC(=O)[C@@]12CCCN1[C@H](c1ccc(-c3ccc(F)cc3)c(OC)c1)[C@H]1C(=O)N(C)C(=O)[C@H]12,-14% (inactive)
7,Brc1ccccc1C1N=C(c2ccccc2)NO1 (stereo unspecified),-3.5% (inactive)
8,CC(=O)c1cnc(SCC(=O)O)nc1C,-1% (inactive)
9,N#Cc1ccc(C(C(=O)NCc2ccccc2)n2c(=O)c(-c3ccco3)nc3ccccc32)cc1 (stereo unspecified),1.3% (inactive)
10,OCCNc1nc(Nc2ccc(Cl)c(Cl)c2)nc2ccccc12,57.7% (active)
11,CC1CC(C)CN(CCOc2cccc3ccccc23)C1 (stereo unspecified),7.6% (inactive)
12,O=C(CC(CC(=O)c1ccccc1)c1ccco1)c1ccccc1,4.2% (inactive)
13,O=C(NCc1ccccc1)C(c1ccccc1)N(C(=O)c1csnn1)c1ccc(F)cc1 (stereo unspecified),56.4% (active)
14,CC(Oc1ccccc1)C(=O)Nc1c2c(nn1-c1ccccc1)CS(=O)C2 (stereo unspecified),-4% (inactive)
15,CC1CCCC(C)N1C(=O)CSc1nnnn1C1CCCC1 (stereo unspecified),-4% (inactive)
16,Cc1ccc2[nH]c(=O)c(-c3nc4c(C)cccn4c3NCc3ccco3)cc2c1,19.3% (inactive)
17,CCOC(=O)N1CCC(Nc2c(NCCN3CCN(c4cccc(Cl)c4)CC3)c(=O)c2=O)CC1,1.5% (inactive)
18,CCN1CCN(CCNC(=O)c2ccc3c(c2)NC(=O)/C(=C\c2cccc(Cl)c2)S3)CC1,10.1% (inactive)
